Source: the supplement of paper PMC7411054

How the values were obtained:
Assay in all cases: phenotypically active (imaging signature differs from DMSO and reproducible) at any of 0.3-9 uM (binary (1 = active, 0 = inactive)); higher = active
Settings in all cases: treatment time: 24 h
[1] = tested on: A549-ACTB-RAB5A
Outline: (§1)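 Fifteen reporter lines derived from A549, HepG2 and WPMY1 cells by gene editing, carrying BFP for segmentation plus GFP and RFP/FusionRed markers, were exposed to 0.3, 1, 3 or 9 µM for 24 h in four wells each and imaged live. Live-cell features from each well were normalised to solvent control wells. A well set counted as deviating when ≥3 of 4 wells lay beyond the 95th percentile of control Euclidean distances, and as reproducible when the median replicate Pearson correlation exceeded the 95th percentile of non-replicates. Phenotypic activity was assigned only when both criteria were met.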

[2] = tested on: A549-CANX-COX4
Outline: as §1

[3] = tested on: A549-GM130-SQSTM1
Outline: as §1

[4] = tested on: A549-TP53BP1-CLTA
Outline: as §1

[5] = tested on: A549-TUBA1B-RELA
Outline: as §1

[6] = tested on: HepG2-ACTB-RAB5A
Outline: as §1

[7] = tested on: HepG2-CANX-COX4
Outline: as §1

[8] = tested on: HepG2-GM130-SQSTM1
Outline: as §1

[9] = tested on: HepG2-TP53BP1-CLTA
Outline: as §1

[10] = tested on: HepG2-TUBA1B-RELA
Outline: as §1

[11] = tested on: WPMY1-ACTB-RAB5A
Outline: as §1

[12] = tested on: WPMY1-CANX-COX4
Outline: as §1

[13] = tested on: WPMY1-GM130-SQSTM1
Outline: as §1

[14] = tested on: WPMY1-TP53BP1-CLTA
Outline: as §1

[15] = tested on: WPMY1-TUBA1B-RELA
Outline: as §1

Measured: phenotypically active

CCCCc1nc(Cl)c(CO)n1Cc1ccc(-c2ccccc2-c2nnn[nH]2)cc1 [losartan]
inactive: [1] 0 | [2] 0 | [3] 0 | [4] 0 | [5] 0 | [6] 0 | [7] 0 | [8] 0 | [9] 0 | [10] 0 | [11] 0 | [12] 0 | [13] 0 | [14] 0 | [15] 0

Cc1cnc(C(=O)NCCc2ccc(S(=O)(=O)NC(=O)NC3CCCCC3)cc2)cn1 [glipizide]
inactive: [1] 0 | [2] 0 | [3] 0 | [4] 0 | [5] 0 | [6] 0 | [7] 0 | [8] 0 | [9] 0 | [10] 0 | [11] 0 | [12] 0 | [13] 0 | [14] 0 | [15] 0

c1ccc2c(c1)CCCC2C1=NCCN1 (stereo not given) [tetrahydrozoline]
inactive: [1] 0 | [2] 0 | [3] 0 | [4] 0 | [5] 0 | [6] 0 | [7] 0 | [8] 0 | [9] 0 | [10] 0 | [11] 0 | [12] 0 | [13] 0 | [14] 0 | [15] 0

COc1ccc2[nH]c(S(=O)Cc3ncc(C)c(OC)c3C)nc2c1 (stereo not given) [omeprazole]
inactive: [1] 0 | [2] 0 | [3] 0 | [4] 0 | [5] 0 | [6] 0 | [7] 0 | [8] 0 | [9] 0 | [10] 0 | [11] 0 | [12] 0 | [13] 0 | [14] 0 | [15] 0

COc1ccc(C(C)=O)c(O)c1 [2'-Hydroxy-4'-Methoxyacetophenone]
inactive: [1] 0 | [2] 0 | [3] 0 | [4] 0 | [5] 0 | [6] 0 | [7] 0 | [8] 0 | [9] 0 | [10] 0 | [11] 0 | [12] 0 | [13] 0 | [14] 0 | [15] 0

CC(C)(Oc1ccc(C2CC2(Cl)Cl)cc1)C(=O)O (stereo not given) [ciprofibrate]
inactive: [1] 0 | [2] 0 | [3] 0 | [4] 0 | [5] 0 | [6] 0 | [7] 0 | [8] 0 | [9] 0 | [10] 0 | [11] 0 | [12] 0 | [13] 0 | [14] 0 | [15] 0

O=C1c2ccccc2C(Cc2ccncc2)(Cc2ccncc2)c2ccccc21
inactive: [1] 0 | [2] 0 | [3] 0 | [4] 0 | [5] 0 | [6] 0 | [7] 0 | [8] 0 | [9] 0 | [10] 0 | [11] 0 | [12] 0 | [13] 0 | [14] 0 | [15] 0

N=C(N)NN=Cc1c(Cl)cccc1Cl [guanabenz]
inactive: [1] 0 | [2] 0 | [3] 0 | [4] 0 | [5] 0 | [6] 0 | [7] 0 | [8] 0 | [9] 0 | [10] 0 | [11] 0 | [12] 0 | [13] 0 | [14] 0 | [15] 0

Oc1cc(O)c2c(c1)O[C@H](c1ccc(O)c(O)c1)[C@@H](O)C2 [Epicatechin-(-)]
inactive: [1] 0 | [2] 0 | [3] 0 | [4] 0 | [5] 0 | [6] 0 | [7] 0 | [8] 0 | [9] 0 | [10] 0 | [11] 0 | [12] 0 | [13] 0 | [14] 0 | [15] 0

CCOc1cc(CC(=O)N[C@@H](CC(C)C)c2ccccc2N2CCCCC2)ccc1C(=O)O [repaglinide]
inactive: [1] 0 | [2] 0 | [3] 0 | [4] 0 | [5] 0 | [6] 0 | [7] 0 | [8] 0 | [9] 0 | [10] 0 | [11] 0 | [12] 0 | [13] 0 | [14] 0 | [15] 0

C[N+]1(C)[C@@H]2C[C@@H](OC(=O)C(O)(c3cccs3)c3cccs3)C[C@H]1[C@@H]1O[C@@H]12 [Tiotropium bromide]
inactive: [1] 0 | [2] 0 | [3] 0 | [4] 0 | [5] 0 | [6] 0 | [7] 0 | [8] 0 | [9] 0 | [10] 0 | [11] 0 | [12] 0 | [13] 0 | [14] 0 | [15] 0

COC(=O)C1=CO[C@@H](O[C@@H]2O[C@H](CO)[C@@H](O)[C@H](O)[C@H]2O)[C@H]2[C@@H]1C(=O)C[C@@H]2C [Verbenaline]
inactive: [1] 0 | [2] 0 | [3] 0 | [4] 0 | [5] 0 | [6] 0 | [7] 0 | [8] 0 | [9] 0 | [10] 0 | [11] 0 | [12] 0 | [13] 0 | [14] 0 | [15] 0
